Test results from the supplement of paper PMC12494721.
Structures can show the parent of a compound that is named as a salt.

tested on: Klebsiella aerogenes DSM 30053; test: fold change of Histamine concentration vs plate DMSO controls (fold change (ratio)); higher = more amine produced, active = hit call of the paper (significant change in both replicates, either direction); details: incubation time: 27 h, anaerobic, 37 °C;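 for the amine columns active = adjusted P below 0.05 in both replicates with a change the same way and a mean fold change under 0.8 or over 1.25; inactive = the rest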
Method in brief: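 Anaerobic mGAM cultures of four gut bacterial strains were grown at 37 °C for 27 h in 80 µL wells, starting at OD 0.1 before 1:1 dilution. Compounds were at 20 µM final (sweeteners 50 µM). Whole cultures were extracted with cold acetonitrile/methanol containing 0.1% formic acid and centrifuged. Amines were quantified by LC–triple-quadrupole MS (dynamic MRM) against external calibration curves and drift-corrected within batch. Each value is the fold change versus plate DMSO controls, averaged over 2 biological replicates.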

Fold change of Histamine concentration, inactive:
CC(C)[C@H]1CC[C@H](C(=O)N[C@H](Cc2ccccc2)C(=O)O)CC1 [Nateglinide] (20 µM) 1.01
O=C1OC(c2ccc(O)cc2)(c2ccc(O)cc2)c2ccccc21 [Phenolphthalein] (20 µM) 1
COc1cc2c(cc1OC)C(=O)C(CC1CCN(Cc3ccccc3)CC1)C2 (stereo not given) [Donepezil hydrochloride] (20 µM) 1.53
CC1=C(CC(=O)O)c2cc(F)ccc2/C1=C\c1ccc([S+](C)[O-])cc1 (stereo not given) [Sulindac] (20 µM) 0.931
Cc1cn([C@H]2C=C[C@@H](CO)O2)c(=O)[nH]c1=O [Stavudine] (20 µM) 1.04
C[C@]12CCC(=O)C=C1CC[C@@H]1[C@@H]2C(=O)C[C@@]2(C)[C@H]1CC[C@]2(O)C(=O)CO [Cortisone] (20 µM) 0.991
C/C(O)=C(\C#N)C(=O)Nc1ccc(C(F)(F)F)cc1 [Teriflunomide] (20 µM) 1.01
C[N+](C)(C)CCCCCC[N+](C)(C)C [Hexamethonium dibromide dihydrate] (20 µM) 1.02
COC(=O)CCc1ccc(OCC(O)CNC(C)C)cc1 (stereo not given) [Esmolol hydrochloride] (20 µM) 0.88
O=C(O)Cc1ccccc1Oc1ccc(Cl)cc1Cl [Fenclofenac] (20 µM) 1.01
